Compounds without any hit were thinned out: in the full panel of roughly 83,000, 20% have a hit.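 Interpretation: 100, growth as untreated; towards 0, rising growth inhibition; 0, no net growth; 0 to -100, cell death. Compounds scoring below 10 were considered active.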 Active and inactive are the calls of the source.
Tests used:
Experiment in all cases: NCI-60 one-dose screen, 48 h (100 = growth as untreated, 0 = no growth, -100 = all killed)
Settings in all cases: 10 µM unless noted
NCI-H23 lung = test system: NCI-H23 lung
NCI-H226 lung = test system: NCI-H226 lung
NCI-H322M lung = test system: NCI-H322M lung
HOP-62 NSCLC = test system: HOP-62 NSCLC
NCI-H460 lung = test system: NCI-H460 lung
HOP-92 NSCLC = test system: HOP-92 NSCLC
NCI-H522 lung = test system: NCI-H522 lung
A549/ATCC NSCLC = test system: A549/ATCC NSCLC
786-0 renal = test system: 786-0 renal
COLO 205 colon = test system: COLO 205 colon
DU-145 prostate = test system: DU-145 prostate
K-562 leukemia = test system: K-562 leukemia
MALME-3M melanoma = test system: MALME-3M melanoma
MDA-MB-231 breast = test system: MDA-MB-231 breast
RXF 393 renal = test system: RXF 393 renal
SF-268 CNS = test system: SF-268 CNS
SF-295 CNS = test system: SF-295 CNS
SF-539 CNS = test system: SF-539 CNS
UACC-257 melanoma = test system: UACC-257 melanoma
M14 melanoma = test system: M14 melanoma

Row | Structure (SMILES) | growth (NCI-H23 lung) | growth (NCI-H226 lung) | growth (NCI-H322M lung) | growth (HOP-62 NSCLC) | growth (NCI-H460 lung) | growth (HOP-92 NSCLC) | growth (NCI-H522 lung) | growth (A549/ATCC NSCLC) | growth (786-0 renal) | growth (COLO 205 colon) | growth (DU-145 prostate) | growth (K-562 leukemia) | growth (MALME-3M melanoma) | growth (MDA-MB-231 breast) | growth (RXF 393 renal) | growth (SF-268 CNS) | growth (SF-295 CNS) | growth (SF-539 CNS) | growth (UACC-257 melanoma) | growth (M14 melanoma)
1 | O=S(=O)(c1nc(-c2ccc(Br)cc2)oc1-c1ccc(Cl)cc1)N1CCCC(O)C1 (stereo not given) | 47.3% (inactive) | 60.4% (inactive) | 78.3% (inactive) | 102% (inactive) | 34.1% (inactive) | -14.5% (active) | 49.2% (inactive) | 47.6% (inactive) | 58.9% (inactive) | 81% (inactive) | 72.6% (inactive) | 33.8% (inactive) | 74.8% (inactive) | 60% (inactive) | 51.3% (inactive) | 63% (inactive) | 58.1% (inactive) | 84.5% (inactive) | 80.3% (inactive) | 69.7% (inactive)
2 | Oc1ccc(F)c(Nc2nc(SCCN3CCOCC3)nc3c2cnn3CC(Cl)c2ccc(Br)cc2)c1 (stereo not given) | 26.3% (inactive) | 29.2% (inactive) | 80.2% (inactive) | 30.3% (inactive) | 3.31% (active) | 1.93% (active) | 29.2% (inactive) | 23.9% (inactive) | 61.2% (inactive) | 94.6% (inactive) | 34% (inactive) | -3.32% (active) | 1.03% (active) | -17.6% (active) | -48.4% (active) | 24.1% (inactive) | 2.35% (active) | 17.3% (inactive) | 14.4% (inactive) | 18.8% (inactive)
3 | CC(C)(C)c1cc(-c2cc(-c3ccccc3)[nH]c(=O)c2C#N)cc(C(C)(C)C)c1 | 40.4% (inactive) | 3.42% (active) | 23.6% (inactive) | -40.2% (active) | 14.9% (inactive) | -16% (active) | 41.8% (inactive) | 5.52% (active) | 23% (inactive) | 91.5% (inactive) | 34.5% (inactive) | 62.9% (inactive) | 37.6% (inactive) | -21.4% (active) | -2.55% (active) | 40.8% (inactive) | 0.897% (active) | 21.1% (inactive) | 43.1% (inactive) | 40.2% (inactive)
4 | COc1ccc(NC(=O)CSc2nnc(-c3ccc(-c4nc5ccccc5[nH]4)cc3)o2)cc1 | 11.9% (inactive) | 20.3% (inactive) | 74.3% (inactive) | -15.8% (active) | 0.884% (active) | 10.8% (inactive) | 0.861% (active) | 6.46% (active) | -33.8% (active) | 49.2% (inactive) | 5.8% (active) | 22.2% (inactive) | 10.2% (inactive) | 19.2% (inactive) | -54.4% (active) | 49.6% (inactive) | 74.8% (inactive) | -86.6% (active) | 36.4% (inactive) | 1.64% (active)
5 | O=C(N/N=C/c1ccc(Cl)cc1)c1ccc(OCc2nc3ccc(Cl)cc3[nH]2)cc1 | 4.91% (active) | 77.4% (inactive) | 71.3% (inactive) | -41.6% (active) | -82.3% (active) | 19.6% (inactive) | 7.51% (active) | -60.1% (active) | -63.1% (active) | 4.04% (active) | -36.1% (active) | 14.6% (inactive) | 37.5% (inactive) | 6.26% (active) | -10% (active) | 82.1% (inactive) | 13.8% (inactive) | 67.6% (inactive) | 24.8% (inactive) | -14.1% (active)
6 | COc1cc(C=O)ccc1OC(=O)c1cc(-c2ccc(C)cc2)n(-c2ccc(S(C)(=O)=O)cc2)n1 | 101% (inactive) | 138% (inactive) | 101% (inactive) | 102% (inactive) | 110% (inactive) | 98.3% (inactive) | 93.3% (inactive) | 103% (inactive) | 102% (inactive) | 126% (inactive) | 108% (inactive) | 86.5% (inactive) | 102% (inactive) | 97.3% (inactive) | 117% (inactive) | 116% (inactive) | 103% (inactive) | 105% (inactive) | 101% (inactive) | 109% (inactive)
7 | FC(F)(F)c1cc2c(Cl)ncnc2n1CCN1CCCCC1 | 34.8% (inactive) | 97.8% (inactive) | 64.2% (inactive) | 76.3% (inactive) | 57.9% (inactive) | 94.3% (inactive) | -80.1% (active) | 95.5% (inactive) | 92.5% (inactive) | 75.2% (inactive) | 50% (inactive) | 0.547% (active) | 86.9% (inactive) | 38.8% (inactive) | 80.8% (inactive) | 9.33% (active) | 80.9% (inactive) | 73.4% (inactive) | 73.6% (inactive) | 24.1% (inactive)

From PubChem BioAssay (NCI)
